High-throughput results: PubChem BioAssay, several laboratories
Only some compounds are listed: those with a hit (about 2.2% of all), similar ones and a draw of the others.
V-ATPase pH: yeast V-ATPase proton transport regulation by pHLuorin | S. cerevisiae, pHLuorin cytosolic pH fluorescence | response, % at 10 µM | 0.37% of 350,000 active; in the data active = response mostly above about 7.3%, no sharp cut-off; inactive = mostly below about 5.4%; note: actives read high
VLA-4 inh: inhibition in a human VLA-4 binding assay. VLA-4 expressing cells, ligand binding flow cytometry. inhibition, % (about 7 µM as worked out from the volumes in the protocol). P13612. 0.2% of 330,000 active; in the data active = inhibition above about 50%
MEX-5 binding: C. elegans MEX-5 TCR-2 RNA binding activity; MEX-5/FITC-TCR2 RNA binding, fluorescence polarization; hits give low values; activity score (negative = inhibition of binding), % at 10 µM; 0.38% of 300,000 active;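 active = inhibition past about -25% in most replicates, and total fluorescence under double the plate's negative control median, limit read from the data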;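 note: 0% = DMSO and -100% = 5 µM competing unlabeled TCR2 RNA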
Exocytosis inh: lytic granule exocytosis inhibition; AID 651702; inhibition, % at 10 µM; TALL-104 LAMP-1 surface exposure, flow cytometry; cells stimulated with thapsigargin and PMA; 0.66% of 360,000 active;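 active = inhibition above about 55%, limit read from the data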
HTR2A ag: mouse HTR2A agonism via beta-arrestin recruitment | P35363 | CHO-K1 mHTR2A beta-arrestin complementation, luminescence; percent of 30 µM serotonin response | activation, % at 7.6 µM | 0.66% of 360,000 active | AID 624169;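 active = activation above a run cutoff, the mean activation of all tested compounds plus 3 SD, cut at about 14% in these data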;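 note: 0% = plate median of compound wells and 100% = 30 µM serotonin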
Target sequence (P35363 whole entry, looked up): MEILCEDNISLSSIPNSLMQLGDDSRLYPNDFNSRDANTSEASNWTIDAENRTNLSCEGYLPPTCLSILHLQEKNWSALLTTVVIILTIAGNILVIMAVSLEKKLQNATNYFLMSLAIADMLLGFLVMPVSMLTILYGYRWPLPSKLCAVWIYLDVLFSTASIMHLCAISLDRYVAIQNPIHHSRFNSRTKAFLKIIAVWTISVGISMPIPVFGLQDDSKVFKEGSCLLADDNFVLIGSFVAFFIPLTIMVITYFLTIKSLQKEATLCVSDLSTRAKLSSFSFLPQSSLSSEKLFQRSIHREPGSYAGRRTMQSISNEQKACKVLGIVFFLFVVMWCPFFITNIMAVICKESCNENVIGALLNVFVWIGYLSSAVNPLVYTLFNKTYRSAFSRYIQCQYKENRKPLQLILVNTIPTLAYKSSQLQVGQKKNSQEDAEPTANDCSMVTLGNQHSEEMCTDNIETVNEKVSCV
JMJD2C inh: human JMJD2C demethylase inhibition. Q9H3R0. GST-JMJD2C(1-420) H3K9me3 demethylation, DELFIA europium. inhibition, % at 2.35 µM. 0.069% of 330,000 active;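 active = more than half of a compound's replicate wells show inhibition beyond 50%, single wells judged on their own value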;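 note: signal counts dimethyl H3K9 product captured on neutravidin plate; 0% = median of DMSO wells and 100% = 0.3 times that DMSO median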
Active calls of the source: *; i = inactive; u = inconclusive; x = no result given.

SMILES | V-ATPase pH | VLA-4 inh | MEX-5 binding | Exocytosis inh | HTR2A ag | JMJD2C inh
COc1ccc(N2C(=O)CC(Sc3n[nH]c(-c4cccc(C)c4)n3)C2=O)cc1 (centres undefined) | 8 | 8 | 0 | 95* | 8 | 11
CCc1ccc2nc(N(CCCN(C)C)C(=O)c3ccc(C(=O)c4ccccc4)cc3)sc2c1 | 2 | -8 | 1 | 26 | -13 | -8
O=C(O)c1cnn(-c2nc(-c3ccc(Br)cc3)cs2)c1C(F)(F)F | 5 | 1 | -3 | 11 | 6 | -3
O=C1C(Nc2ccc(O)cc2)=C/C(=N/S(=O)(=O)c2cccs2)c2ccccc21 | 3 | x | -16 | 57* | -3 | -6
O=C(O)CCCCCn1c(SCC(=O)c2ccc(O)c(O)c2)nc2ccsc2c1=O | 3 | 13 | -27* | -2 | 0 | 1
COC(=O)CSc1nc2c(cnn2-c2ccc(F)cc2)c(=O)[nH]1 | 1 | 4 | -3 | 13 | -3 | 4
O=C(Nc1ccccc1Cl)Nc1ccnn1C1CCN(C(=O)CCN2CCCO2)CC1 | -2 | 5 | 5 | -4 | 2 | 11
O=C(NCCOc1ccccc1)C1Nc2ccc(OC(F)(F)F)cc2C2C=CCC12 (centres undefined) | 17* | -5 | 3 | 15 | -4 | 12
CCCCn1c(N)c(N(CCC(C)C)C(=O)C2CCN(C(=O)c3ccccc3C)CC2)c(=O)[nH]c1=O | -1 | 14 | -1 | -2 | 3 | -37
Cc1cc(O)c(C=Nc2ccc(N3CCOCC3)cc2)c(C)c1Cl | -2 | 0 | -7 | 33 | 7 | 3
CCOc1cc2c(c3c1C(c1ccccc1)N(S(=O)(=O)c1ccc(C)cc1)C3)C(=O)C=CC2=O (centres undefined) | x | x | x | 74* | -1 | x
CC(NC(=O)CCl)c1ccccc1Br (centres undefined) | 6 | 4 | -4 | -12 | -1 | 5
C/C=C(/C)C(=O)OC1CC(C)(C)C[C@H]2C3=CC[C@@H]4[C@@]5(C)CCC(O[C@@H]6O[C@@H](C(=O)O)[C@@H](O)C(O[C@@H]7OC[C@H](O)[C@@H](O)[C@@H]7O[C@@H]7OC(CO)C(O)[C@@H](O)[C@@H]7O)C6O[C@@H]6OC(CO)C(O)C(O)C6O)[C@@](C)(CO)[C@@H]5CC[C@]4(C)[C@]3(C)CC(O)[C@@]12CO (some centres undefined) | -4 | -82 | x | -1 | 0 | -8
COc1ccc(C=C2C(=O)OC(C)(C)OC2=O)cc1OC | 1 | -6 | -50* | -6 | 3 | 3
CN1CCN(/N=C/c2c3ccccc3c(Cl)c3ccccc23)CC1 | -1 | 57* | -1 | 52 | -6 | -1
N=c1c(C(=O)NCc2ccco2)cc2c(=O)n3ccccc3nc2n1Cc1ccc(Cl)cc1 | 2 | 11 | -2 | 64* | -3 | 1
CC(C)(C)C1CCN2CCCC(c3ccc([N+](=O)[O-])cc3)(C1)C21OCCO1 (centres undefined) | x | x | x | 6 | 2 | x
CCN1C(=O)/C(=C2/C=Cc3ccccc3N2C)OC1=S | -1 | -7 | -28* | 2 | 0 | 5
Cc1cc(Cl)cc(Cl)c1OCCN1CCCC1 | 1 | -5 | 2 | -3 | 8 | -4
Cc1[nH][nH]c(=O)c1/C=N/N1CCOCC1 | 4 | 4 | -27* | 22 | -3 | 4
CCc1nc2ccc(C(=O)NCCCn3ccnc3)cn2c1N(C)Cc1cccs1 | x | x | x | 4 | -2 | x
CCC(=O)N1CCCc2cc(S(=O)(=O)N3CCN(c4ncccn4)CC3)ccc21 | 11 | -3 | 1 | 1 | 21* | -16
C[C@H](O)[C@@H]1CN2CCc3c([nH]c4ccccc34)[C@@H]2C[C@@H]1N(C)C(=O)Nc1cccc2ccccc12 | x | x | x | 74* | 9 | x
O=C(NNC(=O)c1cccc2ccccc12)c1ccc(Cl)cc1Cl | 0 | x | x | -1 | -4 | x
CC1(C)CC(Nc2ccc(Nc3ccccc3)cc2)CC(C)(C)N1 | 0 | 5 | 1 | 83* | -4 | -1
SMILES | V-ATPase pH | VLA-4 inh | MEX-5 binding | Exocytosis inh | HTR2A ag | JMJD2C inh
Fc1ccc(-c2csc3ncnc(N4CCN(Cc5ccccc5)CC4)c23)cc1 | -1 | -6 | 0 | 1 | -1 | 2
CC(=O)Nc1cc2nc(C)n(Cc3ccccc3)c2nc1C | -6 | 24 | -1 | -4 | 6 | 4
Cc1cccn2c(=O)c3cc(C#N)c(=NC(=O)c4cccs4)n(CCCOC(C)C)c3nc12 | 1 | -37 | -45* | -5 | 6 | 0
Cc1[nH][nH]c(=O)c1C(c1ccc(-c2cccc(C(=O)O)c2)o1)c1c(C)[nH][nH]c1=O | -3 | -1 | -52* | 0 | 0 | -16
CCN(CC)c1ccc(C=C2C(=O)OC(C)(C(C)(C)C)OC2=O)cc1 (centres undefined) | 2 | -16 | -69* | -2 | 1 | 3
CCCCC1=CC2=CC(=O)C(C)(OC(=O)CC)C(=O)C2=CO1 (centres undefined) | -1 | -27 | -23 | 5 | 8 | 9
CC(C)NC(=S)NC(c1ccccc1)(c1ccccc1)c1ccccc1 | 1 | 10 | 0 | -4 | -3 | 14
CCC1CCCCN1Cc1nc2c(c(=O)n(C)c(=O)n2C)n1CC(C)C (centres undefined) | -5 | 13 | -3 | 6 | 9 | -4
O=C(COc1ccc([N+](=O)[O-])cc1)Nc1ccc2c(c1)CCC2 | -2 | -2 | x | -2 | -8 | 1
COc1cccc(CNC(=O)CN2C(=O)COc3ccc(S(=O)(=O)N4CCOCC4)cc32)c1 | 0 | -2 | -2 | -9 | 0 | -16
C[C@H]1CN([C@@H](C)CO)C(=O)CCCn2nncc2CO[C@H]1CN(C)S(=O)(=O)c1ccc(F)cc1 | 1 | x | x | -2 | 5 | x
Cn1c(=O)c2cc(S(=O)(=O)NCCC(=O)NCCc3ccc(Cl)cc3)ccc2n(C)c1=O | 22* | 3 | -1 | -4 | -1 | 1
CC1(c2ccccc2)CC(C)(C)N2C(=O)C3(C(C#N)=C(N)Oc4cc(O)ccc43)c3cccc1c32 (centres undefined) | 0 | 4 | -1 | 8 | 34* | -3
O=C1c2cc(F)ccc2-n2c1nc1ccccc1c2=O | 2 | 2 | -33* | 4 | -3 | 20
Cc1ccccc1Sc1ccc(N)cn1 | -2 | -25 | x | -2 | -5 | -21
OC[C@@H]1CN(Cc2ccncc2)C[C@H](n2cnc3c(NCc4ccco4)ncnc32)O1 | x | x | x | -6 | -7 | x
COc1ccc(OC)c(Nc2nc(-c3cccs3)cs2)c1 | -2 | -1 | -4 | 3 | -4 | 51*
COc1cc(/C=C/C(=O)CC(=O)/C=C/c2ccc(O)c(OC)c2)ccc1O | -4 | -229 | 3 | 84* | -4 | u
O=C(NCc1cccc(F)c1)C1CCC(=O)N(CC2CCCCC2)C1 (centres undefined) | -3 | 7 | -2 | -2 | 13 | 12
